# Experimental data published in the supplement of paper PMC10338343.
# ± gives the standard deviation.
# System: MILI (PIWIL2) piRISC loaded with piRNA #1 (26 nt)
# Test: pre-steady-state target cleavage rate (min^-1); guide: piRNA #1 5'p-UGAGGUAGUAGGUUGUAUAGUAUCCA; MIWI and MILI are mouse PIWI proteins and EfPiwi is from a freshwater sponge; tags in brackets are library labels; higher = faster piRNA-guided slicing of the target
# Settings: auxiliary factor: 500 nM mouse GTSF1
# How it was run: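 A transcribed, DNA-blocked target RNA library (0.1 nM) and 1 nM active affinity-purified piRISC bearing one synthetic guide were incubated in HEPES–potassium acetate buffer at 33 °C for 0–8 or 0–960 min, either with or without 500 nM GTSF1 partner protein. Uncleaved targets were sequenced, normalised to depth and to weakly complementary targets, and pooled over three trials, with k3 capped at 0.0001 min^-1. The pre-steady-state cleavage rate was derived with a burst-and-steady-state fit.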
row,Sequence,pre-steady-state target cleavage rate
1,GGAGACCUAUCUAUACAACCUAGUUCCUCA,0.0148 ± 0.0059
2,GGAGACCUAUGAAACAACCUACUACCUCA,0.00673 ± 0.0031
3,GGAGACCUAUCUAUACUACCUACAACCUCA,0.0808 ± 0.009
4,GGAGACGAUACUUAUACAACCUACUACCUCA,0.139 ± 0.012
5,GGAGACCAUACUAUUCAACCUACUACGUCA,0.0881 ± 0.013
6,GGAGUGGAAACUAUACAACCUACUACCUCA,0.225 ± 0.02
7,GGAGACCUAUGAAUACCACCUACUACCUCA,0.00372 ± 0.0036
8,GGAGACCUAUGAUAUGUACCUACUAGCACA,< 0.0001
9,GGAGACCUAUGUAUACAACCUUCUACCUCA,0.00351 ± 0.0017
10,GGAGACCUAUCUACUACAACCUACUACCUCA,0.0541 ± 0.0097
11,GGAGACCAUACUAUUCAACCAACUACCUCA,0.00316 ± 0.0029
12,GGAGACCUAUGUAUACUACCUUCUACCUCA,0.00348 ± 0.0016
13,GGAGACCUUACAAUACAACCUACUACGUCA,0.0615 ± 0.009
14,GGAGACCUAUGAUAUGUUCCUACAAGCUCA,< 0.0001
15,GGAGACGAUACUAUACAACCUACUACCUA,0.151 ± 0.018
16,GGAGACCUAUGAUAUGUUCCUAUCUACCUCA,< 0.0001
17,GGAGACCUUACUAUACUACCUACUUCCUCA,0.119 ± 0.019
18,GGAGAGGAUACUAUUGAACCUACUACCUCA,0.124 ± 0.011
19,GGAGACCUAUGAAUACUACCUACUACCACA,0.00343 ± 0.0025
20,GGAGACCUAUGAUAUGUACCUAGUACCUCA,< 0.0001
21,GGAGACCUAUGAUUACAACCUACUAGCCUCA,0.00776 ± 0.0028
22,GGAGACCUAUGAUAUGUACCUACUACCCA,< 0.0001
23,GGAGACCUUACUAUACAACCUACUUGGAGA [g7:g22:cont:t1A],0.00375 ± 0.0034
24,GGAGACCUAUGAUUACAACGUACUUCCUCA,0.00374 ± 0.0031
